PAX8 reporter = PAX8 transcriptional activity inhibition. inhibition, % at 12.6 µM. RMG-I TPO-luciferase reporter, SteadyGlo, 24 h. AID 652154. hit rate 1.2% among 360,000;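 active = mean replicate inhibition at least 60% with every replicate also reaching 60%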;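 also: luciferase light reporting Pax8 driven TPO promoter activity; plate controls were median of neutral control wells for no effect and mitoxantrone controls for full effect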
CSC inhib = cancer stem cell inhibition; inhibition, % at 7.5 µM; hit rate 1.1% among 300,000; cancer stem cell-like cells viability, luminescence; in the data active = inhibition above about 75%; tested in HMLE shEcad cells
Gli-Sufu antag = antagonists of Gli-Sufu signaling. Sufu-KO-LIGHT fibroblasts, Gli luciferase reporter luminescence. inhibition, % at 5 µM. hit rate 0.74% among 340,000;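 active = inhibition above about 55%, limit read from the data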;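 also: 0% = DMSO-treated cells and 100% = wells with medium but no cells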
Mdm2-MdmX inh = inhibitors of human Mdm2/MdmX interaction. SaOS-2 split-luciferase Mdm2/MdmX complementation, luminescence. inhibition, % at 8 µM. AID 485346. hit rate 3% among 330,000;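 active = inhibition of at least 50% at 8 µM in the primary screen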
Target sequence (O15151 whole entry, looked up): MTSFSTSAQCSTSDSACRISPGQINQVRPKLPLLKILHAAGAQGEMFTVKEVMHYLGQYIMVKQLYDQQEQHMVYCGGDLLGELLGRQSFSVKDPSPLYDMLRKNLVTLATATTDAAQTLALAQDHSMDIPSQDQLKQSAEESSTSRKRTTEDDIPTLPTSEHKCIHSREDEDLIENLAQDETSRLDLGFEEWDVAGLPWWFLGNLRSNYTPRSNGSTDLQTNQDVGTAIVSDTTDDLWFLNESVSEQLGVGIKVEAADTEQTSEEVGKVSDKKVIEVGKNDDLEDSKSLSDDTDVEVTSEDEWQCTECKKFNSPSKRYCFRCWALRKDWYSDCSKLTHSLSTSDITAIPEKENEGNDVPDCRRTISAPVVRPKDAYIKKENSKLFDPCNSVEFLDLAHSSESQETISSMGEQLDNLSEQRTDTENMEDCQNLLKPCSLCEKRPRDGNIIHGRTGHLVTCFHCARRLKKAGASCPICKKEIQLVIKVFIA
Target sequence (Q00987 whole entry, looked up): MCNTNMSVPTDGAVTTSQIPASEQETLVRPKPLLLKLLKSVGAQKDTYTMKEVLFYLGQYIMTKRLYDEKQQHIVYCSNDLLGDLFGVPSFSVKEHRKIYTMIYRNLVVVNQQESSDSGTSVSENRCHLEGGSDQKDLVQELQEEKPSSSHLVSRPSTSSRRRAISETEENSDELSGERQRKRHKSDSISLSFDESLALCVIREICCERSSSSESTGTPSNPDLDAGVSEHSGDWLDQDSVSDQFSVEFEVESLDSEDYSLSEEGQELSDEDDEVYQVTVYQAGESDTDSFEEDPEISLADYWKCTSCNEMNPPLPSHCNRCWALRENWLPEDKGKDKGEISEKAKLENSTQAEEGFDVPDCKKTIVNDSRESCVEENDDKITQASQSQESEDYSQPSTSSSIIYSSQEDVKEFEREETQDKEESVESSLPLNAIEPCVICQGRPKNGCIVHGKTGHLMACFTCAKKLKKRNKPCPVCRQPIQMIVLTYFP
Shn3 inh set2 = inhibitors of Schnurri-3 3'UTR reporter in osteoblasts; inhibition, % at 12.5 µM; hit rate 0.52% among 360,000; Clone20 osteoblast Shn3 3'UTR firefly luciferase, 24 h;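 active = mean inhibition of at least 75% with every replicate also reaching 75%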;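 also: 0% = median of neutral control wells and 100% = pilot-screen positive control compound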
Beta apoptosis = blocks beta cell apoptosis; INS-1E cytokine-induced death, ATP luminescence, 48 h; percent of positive-control rescue, neutral wells zero; protection from apoptosis, % (test concentration not listed); hit rate 0.8% among 300,000; AID 435005;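 active = Every replicate reaches about 75%, or at least half do and their mean reaches it too, limit read from the data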;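 also: 0% = cytokine-treated negative control wells and 100% = positive control rescue; higher means more ATP so stronger rescue from cytokine killing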
Gli antag conf = confirmation of Gli-SUFU pathway antagonists; shares compounds with Gli-Sufu antag; Sufu-KO-LIGHT cells, Gli luciferase reporter, luminescence; inhibition, % at 5 µM; hit rate 40% among 2,500; AID 602428;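 active = mean inhibition at 5 µM reaching about 45%, limit read from the data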;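 also: plate controls were DMSO-treated cells for no effect and wells lacking cells for full effect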
SufuKO cytotox = cytotoxic in Gli-SUFU antagonist counter-screen; Sufu-KO-LIGHT cells cytotoxicity, ATP luminescence; cytotoxicity, % at 5 µM; hit rate 32% among 2,500; AID 651994; shares compounds with Gli-Sufu antag;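 active = mean cytotoxicity at 5 µM above about 25%, limit read from the data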;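 also: cells exposed to compound overnight for roughly 16 to 18 hours; plate controls were DMSO wells with cells for no effect and medium without cells for full effect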
Wnt3a counter = Wnt3a reporter inhibition counter-screen; shares compounds with Gli-Sufu antag; Wnt-LIGHT cells, Wnt3a-driven luciferase reporter, luminescence; inhibition, % at 6.25 µM; hit rate 20% among 2,500;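 active = mean inhibition above about 25%, limit read from the data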
* hit, by the source's call; . = not tested or not shown. Most compounds without a hit are left out; they make up all but 4% or so of the library.

SMILES	PAX8 reporter	CSC inhib	Gli-Sufu antag	Mdm2-MdmX inh	Shn3 inh set2	Beta apoptosis	Gli antag conf	SufuKO cytotox	Wnt3a counter
CCCCCc1nc2c(=O)n(C)c3ccccc3c2o1	-34.7	-16.6	76.4*	-4.6	0.7	0.8	2.7	5.3	-51.6
Clc1ccc(SCc2csc(N3CCOCC3)n2)cc1	-18.9	8.9	-12.8	-11.9	-33.2	-6.3	.	.	.
O=C(COc1ccccc1)Nc1nc(-c2cccnc2)cs1	-20.3	.	-2.8	3.3	-1.7	-3.9	.	.	.
COCC(=O)Nc1ccc2c(c1)C(=O)N(C)C[C@H](OC)[C@H](C)CN(CCc1ccccc1)[C@H](C)CO2	-0.8	.	.	.	.	.	.	.	.
CC1(C)CC(=O)c2c(noc2-c2ccccc2)C1	.	48.3	75.2*	14.0	-8.6	-1.1	19.7	28.4*	-47.4
C[C@@H]1CCCCO[C@@H](CN(C)C(=O)CCCN(C)C)[C@H](C)CN([C@@H](C)CO)C(=O)c2cc(NC(=O)c3ccncc3)ccc2O1	-15.4	.	.	.	.	.	.	.	.
CCNC(=O)C[C@@H]1C=C[C@@H](NC(=O)C2CCOCC2)[C@H](CO)O1	4.9	.	.	.	.	.	.	.	.
Cc1ccc(-c2ccc([C@H]3[C@@H](CO)N4C(=O)CN(C(=O)c5ccncc5)C[C@H]34)cc2)cc1	-1.8	.	.	.	.	.	.	.	.
Cc1noc(C)c1S(=O)(=O)Nc1ccc2c(c1)C(=O)N([C@@H](C)CO)C[C@@H](C)[C@H](CN(C)C(=O)Cc1ccccc1)OCCCC[C@@H](C)O2	4.3	.	.	.	.	.	.	.	.
Cc1ccc(S(=O)(=O)N(C)C[C@H]2Oc3ccc(NC(=O)Nc4cccc5ccccc45)cc3C(=O)N([C@@H](C)CO)C[C@@H]2C)cc1	8.2	.	.	.	.	.	.	.	.
CN1N=C(N)c2cn(C3OC(COP(=O)(O)O)C(O)C3O)c3ncnc1c23 (stereo not drawn)	28.0	.	89.0*	.	83.5	.	85.6*	62.8*	70.7*
COc1ccc(-c2nn(-c3ccccc3)cc2/C=N/NC(=O)c2ccc3c(c2)OCO3)cc1	.	9.3	.	19.8	.	16.7	.	.	.
CCCN(C)C[C@@H]1OCCCC[C@@H](C)Oc2ccc(NS(=O)(=O)c3ccc(Cl)cc3)cc2C(=O)N([C@@H](C)CO)C[C@@H]1C	28.6	.	.	.	.	.	.	.	.
CCCCSc1nc2sc3c(c2c(=O)n1-c1ccc(C)cc1)CCN(C)C3	15.2	-1.9	50.0	31.5	20.7	134.5*	49.4*	20.7	-9.7
CCN(CC)c1ccc(/C=N/N=C(c2ccccc2)c2ccccc2)c(O)c1	-8.3	61.3	2.1	7.2	-11.3	12.6	.	.	.
N#Cc1ccc(-c2ccc3c(c2)[C@@H]2[C@@H](CCN2C(=O)c2ccc4c(c2)OCO4)[C@@H](CO)N3)cc1	16.0	.	.	.	.	.	.	.	.
Cc1ccc(CNc2nc(-c3cccs3)nc3ccccc23)cc1	17.8	92.3*	50.3	23.8	10.4	5.9	16.7	10.2	-37.4
COCc1cn(CC[C@H]2CC[C@H](NC(=O)Nc3ccc(OC)cc3)[C@H](CO)O2)nn1	3.7	.	.	.	.	.	.	.	.
c1ccc(COc2ccc(OCCN3CCCC3)cc2)cc1	.	13.8	-8.4	-26.4	-9.4	-3.2	.	.	.
CCOc1ccc2cc(C(=O)NCc3ccccc3)c(=N)oc2c1	-58.5	9.3	53.6	32.4	13.1	-4.1	8.0	13.2	-39.3
O=C(Nc1ccc2oc(-c3ccncc3)nc2c1)c1ccccc1	-7.3	6.8	84.6*	-13.0	-3.6	0.0	20.9	1.4	-24.9
Cc1ccc(NC(=O)CC(NCC2CCCO2)C(=O)O)cc1C (stereo not drawn)	5.9	-3.6	56.9*	-9.3	2.4	-1.3	20.6	-2.1	13.6
CCCNC(=O)Nc1ccc2c(c1)OC[C@H](C)N(Cc1ccc(-c3ccccn3)cc1)C[C@@H](C)[C@H](OC)CN(C)C2=O	11.2	.	.	.	.	.	.	.	.
COc1ccc(Br)cc1C(=O)NC(=S)Nc1ccc(CN2CCOCC2)cc1	-27.8	2.4	50.5	40.2	23.4	9.8	20.0	11.7	-16.9
O=C(Nc1ccccc1Oc1cccnc1)C1CCCN(Cc2ccccc2O)C1 (stereo not drawn)	14.5	1.2	51.5	17.5	7.1	3.1	14.1	27.5*	-11.8
SMILES	PAX8 reporter	CSC inhib	Gli-Sufu antag	Mdm2-MdmX inh	Shn3 inh set2	Beta apoptosis	Gli antag conf	SufuKO cytotox	Wnt3a counter
COCCSc1nc2c(c(=O)[nH]c(=O)n2C)n1CCCc1ccccc1	-29.9	-20.2	51.7	21.4	4.3	6.0	8.8	3.3	-31.9
O=C1/C(=C/c2cccs2)Cc2ccccc21	-2.6	-8.0	-9.2	-8.3	-1.0	-3.8	.	.	.
N#Cc1ccccc1Sc1ccccc1C(=O)OCC(=O)NC12CC3CC(CC(C3)C1)C2	-3.2	7.9	-2.2	37.1	6.9	-1.8	.	.	.
O=C(CCCN1CCC(O)(c2cccc(C(F)(F)F)c2)CC1)c1ccc(F)cc1	2.8	-0.5	2.5	29.8	5.7	-3.2	.	.	.
COc1ccc(CN(C)C[C@@H]2OCCCC[C@H](C)Oc3ccc(NS(=O)(=O)c4ccccc4)cc3C(=O)N([C@@H](C)CO)C[C@@H]2C)cc1	-3.1	.	.	.	.	.	.	.	.
CC1=Nc2cccc3cccc(c23)N1C	-3.4	-20.3	70.5*	8.6	-4.2	2.4	89.2*	13.2	-19.4
CC(C)(C)CN1CCNC[C@H]1Cc1cccc2ccccc12	-4.3	5.1	11.9	28.6	-19.5	-1.3	.	.	.
O=C(CSc1nc2ccccc2c(=O)n1-c1ccccc1)N1CCc2ccccc2C1	.	68.2	66.7*	24.0	83.0	100.3*	73.8*	39.6*	-0.5
CCC(C)[C@H]1CN=C(N)N1CC1CCCCC1 (stereo partly drawn)	.	-14.6	65.1*	5.5	.	38.5	67.7*	25.5*	28.7*
Cc1ccc(S(=O)(=O)Nc2cccc3c2O[C@H](CN(C)C(=O)Nc2cccc4ccccc24)[C@@H](C)CN([C@H](C)CO)C3=O)cc1	20.0	.	.	.	.	.	.	.	.
CCn1c(=O)cc(SCC(=O)N2CCN(C3CCCCC3)CC2)c2ccccc21	.	.	96.9*	41.0	-17.0	-9.7	46.1*	7.1	21.6
COc1cc2[nH]c(=O)n(Cc3ccccc3Cl)c(=O)c2cc1OC	-16.1	-7.3	54.9	7.4	-1.2	2.3	30.9	5.9	10.4
Cc1cc(-c2cccs2)c2c(n1)sc1c(=O)[nH]c(=O)[nH]c12	.	-10.9	84.0*	18.2	-0.2	2.1	4.3	30.7*	-27.4
CC1(C)CC(=O)c2c(Cc3ccccc3)noc2C1	-8.9	-0.6	-10.7	6.3	-23.2	-2.0	.	.	.
O=C(c1cccc(S(=O)(=O)N2CCN(c3ccc(F)cc3)CC2)c1)N1CCCC(C(F)(F)F)C1 (stereo not drawn)	30.6	9.3	56.6*	31.3	91.9*	.	62.3*	34.1*	6.7
